FMDV inh – antivirals against foot and mouth disease virus; AID 1159524; 1.2% of 410,000 active; FMDV antiviral cell-based qHTS; Potency, µM (top dose mostly 57.9 µM), for inactives: at the top dose activity change, negative = inhibition, usual class: inhibitors; calls by dose curve; tested in HEK293T cells; note: read-out not given here; nearly all actives have a fitted effect of over 45% in size
HCV inhibitor – blocks hepatitis C virus. Huh7.5.1 HCVcc-Cre infection, luciferase reporter, 44 h. Potency, µM (series often up to 41.8 µM), for the others: top-dose activity change, negative = inhibition, actives largely listed as inhibitors. 3.4% of 340,000 active
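Whole-lifecycle infectious HCVcc-Cre system; cells 1,000/well, compound then virus (~0.5 moi) added 4 h after plating, 44 h culture. Luciferase read 15 sec following 15 min substrate incubation, room temp.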
RE007 growth inh – less growth of the S. pombe RE007 Vpr strain. S. pombe RE007 Vpr strain, BacTiter-Glo ATP luminescence, 24 h. Potency, µM (highest dose often 92.2 µM), without a hit: top-dose activity change, negative = less growth, hits mostly inhibitors. 0.21% of 360,000 active. AID 651644; active = well fitted falling curve with a large enough effect; inconclusive = small, poorly fitted or top-dose-only effect; inactive = no such curve, though single readings can be large or run the other way; note: nearly all actives have a fitted effect of over 50% in size
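Fission yeast strain RE007, carrying one chromosomally integrated HIV-1 vpr copy, was seeded at OD 0.01 in PMG+AL medium with 23 nL pinned compound. After 24 h at 30 °C and 99% humidity, viability was read by BacTiter-Glo luminescence.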
MARV entry inh – blocks Marburg virus binding to or entry into cells; 1.8% of 300,000 active; Marburg virus pseudotyped entry inhibition, cell reporter; Potency, µM (doses to about 37.8 µM), inactives show at the top dose activity change, negative = inhibition, most hits filed as inhibitors; calls by dose curve; tested in HEK293 cells
Lassa entry inh – Lassa virus entry inhibition; Potency, µM (top dose mostly 37.9 µM), without a hit: top-dose activity change, negative = inhibition, usual class: inhibitors; Lassa virus pseudotype entry inhibition, cell reporter; 1.2% of 300,000 active; calls by dose curve; tested in HEK293 cells; note: nearly all actives have a fitted effect of over 50% in size
Sm TGR block – S. mansoni TGR enzyme inhibition; Q962Y6; purified TGR, DTNB reduction, TNB absorbance 405 nm; Potency, µM (highest dose often 114 µM), for the others: at the highest dose activity change, negative = inhibition, most hits filed as inhibitors; 3% of 360,000 active; AID 485364; note: nearly all actives have a fitted effect of over 60% in size
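TGR 20 nM + NADPH 100 uM (dispensed conc.), cpd preinc 15 min RT; start with NADPH (500 uM addition) then DTNB (15 mM addition). Kinetic TNB absorbance, 405 nm filter. Four-parameter Hill fit across titration.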
Active calls of the source: *; [ ] = another dose, or the depositor's remark. Hits are enriched below; roughly 7.2% of the tested compounds scored in any of these assays. Unless noted, calls come from the whole dose curve; as a rule, active = well fitted curve in the direction sought with a large enough effect; inconclusive = small, poorly fitted or top-dose-only effect, or another doubt; inactive = no such curve, though single readings can be large; an effect the other way counts as inactive or inconclusive. % is set by controls: 0 for no effect and ±100 for the full control effect; potency is the fitted concentration of half-maximal effect.

CC(C)C(=O)N1CCN(c2ccccc2NC(=O)COc2ccc(C3CCCCC3)cc2)CC1 was read as FMDV inh inconclusive, HCV inhibitor inconclusive, RE007 growth inh 0.1%, MARV entry inh 7.94µM*, Lassa entry inh -12.0% and Sm TGR block 7.4%.
For COc1cc(C(=O)CCN2CCC(c3ccccc3)C2)cc(OC)c1OC (configuration not stated) the results were FMDV inh -34.1%, HCV inhibitor inconclusive, RE007 growth inh inconclusive, MARV entry inh 22.2%, Lassa entry inh 3.8% and Sm TGR block 0.282µM*.
Screening O=C(Nc1ccc(OC(F)F)cc1)c1ncc(Cl)c(Cl)c1Cl returned FMDV inh 0.3%, HCV inhibitor 1.5%, RE007 growth inh -14.6%, MARV entry inh -38.0%[46.1 µM], Lassa entry inh 0.4% and Sm TGR block 5.9%.
Nc1c(N2CCCC2)cc(Cl)c2nonc12 was read as FMDV inh inconclusive, HCV inhibitor inconclusive, RE007 growth inh -28.2%, MARV entry inh 10.1%, Lassa entry inh 6.1% and Sm TGR block 56.2µM*.
For N[C@@H]1CCc2cc(O)c(O)cc2C1 the results were MARV entry inh 4.8%.
CC(C)=N/N=c1\scc(C)n1Cc1ccco1 was read as FMDV inh -9.8%, HCV inhibitor 3.1%, RE007 growth inh -2.9%, MARV entry inh 5.0%[46.1 µM], Lassa entry inh -1.9% and Sm TGR block -1.8%.
For C=CCNC(=O)[C@H]1C=C(OC)C(=O)C[C@H](c2ccccc2)[C@H]1C the results were MARV entry inh 9.3%[14.2 µM].
Cc1ccc([C@@H]2C3COCC=C3C(C#N)=C(N)C2(C#N)C#N)o1 (some centres not stated) was read as FMDV inh -8.0%, HCV inhibitor 2.0%, RE007 growth inh -3.9%, MARV entry inh -2.7%, Lassa entry inh -3.8% and Sm TGR block 35.5µM*.
For CCNC(=O)CC1C(=O)N(C)C(=S)N1NC(=O)c1ccc(Cl)cc1 (configuration not stated) the results were FMDV inh -2.9%, HCV inhibitor 18.9%, RE007 growth inh 11.2%, MARV entry inh 3.9%, Lassa entry inh -8.4% and Sm TGR block 7.8%.
Screening C#CCN1C=CC(=O)[C@@H](OC(=O)Nc2ccc(C)cc2)[C@H]1c1ccccc1Br returned FMDV inh -14.3%, HCV inhibitor -2.2% and RE007 growth inh 7.3%.
Screening CCOc1ccc(CCNC(=O)c2ccc(Cn3c(=O)c4cccn4c4cccnc43)cc2)cc1 returned FMDV inh -21.0%, Lassa entry inh inconclusive and Sm TGR block -5.5%.
For COc1ccccc1CNC(=O)C1CCCC1 the results were FMDV inh 9.0%, HCV inhibitor inconclusive, RE007 growth inh 37.2%, MARV entry inh -1.0%[46.1 µM], Lassa entry inh 17.6% and Sm TGR block 7.2%.
CCOC(=O)c1ccccc1NC(=O)CN1CCCN(Cc2cc(C)ccc2C)S1(=O)=O was read as FMDV inh -28.5%, Lassa entry inh -1.9%[46.1 µM] and Sm TGR block 6.1%.
`CCOC(=O)N1CCN(S(=O)(=O)c2ccc(C(=O)NNc3nc4c(C)cccc4s3)cc2)CC1` gave FMDV inh inconclusive, HCV inhibitor inconclusive, RE007 growth inh 1.0%, MARV entry inh inconclusive, Lassa entry inh inconclusive and Sm TGR block -9.4%.
`CN(C)C(=O)c1ccc(-c2nccc(NCc3cccnc3)n2)cc1` gave FMDV inh 32.7%.
For CCc1ccc(/C=C2/Sc3ccccc3N(CC(=O)NCC3CCCO3)C2=O)cc1 (configuration not stated) the results were FMDV inh 2.1%, HCV inhibitor 10µM*, RE007 growth inh 12.7% and Sm TGR block -15.9%.
Screening O=C(CSc1nnc(-c2ccc(O)cc2)n1Cc1ccco1)c1cccs1 returned FMDV inh -23.3%, HCV inhibitor -3.9%, RE007 growth inh 1.1%, MARV entry inh -8.2%, Lassa entry inh -5.0% and Sm TGR block 25.1µM*.
Screening O=C(CSc1nc2ccsc2c(=O)n1Cc1ccccc1F)NCc1ccccc1Cl returned FMDV inh -12.7%, Lassa entry inh -2.0%[46.1 µM] and Sm TGR block 2.0%.
COc1ccc(C2c3ccc4ccccc4c3Oc3ncn(CCCO)c(=N)c32)cc1 (configuration not stated) was read as FMDV inh -28.1%, HCV inhibitor -25.5%, RE007 growth inh 1.3%, MARV entry inh inconclusive, Lassa entry inh 11.2µM* and Sm TGR block -2.5%.
For CC(=O)Nc1cccc(NC(=O)c2cccc(S(=O)(=O)N3CCN(Cc4ccccc4)CC3)c2)c1 the results were FMDV inh -10.6%, HCV inhibitor inconclusive, RE007 growth inh 1.2%, MARV entry inh 6.1%, Lassa entry inh 8.9% and Sm TGR block -2.9%.
`CC(=O)Nc1cccc(N2C(=O)CC(N3CCC(C(=O)N4CCCCC4)CC3)C2=O)c1` (configuration not stated) gave FMDV inh 0.0%, HCV inhibitor 6.0%, RE007 growth inh 12.3%, MARV entry inh 5.2%, Lassa entry inh -2.6% and Sm TGR block 20µM*.
Screening CCC(=NCCc1ccccc1)c1c(O)n(C)c(=O)n(C)c1=O returned FMDV inh inconclusive, HCV inhibitor 8.91µM*, RE007 growth inh 10.0% and Sm TGR block 1.6%.
COCCn1c(=O)c(-c2ccc(Cl)cc2)nc2cnc(OC)nc21 was read as FMDV inh -14.0%.
Cc1cc(-c2sccc2Br)nc(-n2cccc2)n1 was read as FMDV inh 0.0%, HCV inhibitor 12.6µM*, RE007 growth inh -2.2%, MARV entry inh -1.7%[46.1 µM], Lassa entry inh -3.9% and Sm TGR block 7.2%.
`Oc1ccc(Cl)cc1C1=Nc2ccccc2N=C(c2ccccc2)C1` gave FMDV inh -7.2%, Lassa entry inh 1.3%[46.1 µM] and Sm TGR block -3.1%.
`CCc1cc2ccc(OC)cc2nc1SCC(=O)NNC(=O)c1ccco1` gave FMDV inh -10.9%, HCV inhibitor -5.0%, RE007 growth inh -7.1%, MARV entry inh -18.4%[46.1 µM], Lassa entry inh 9.9%[46.1 µM] and Sm TGR block 8.91µM*.
`Nc1nnc(/C=C/c2ccccc2Cl)s1` gave FMDV inh 23.5%, HCV inhibitor 8.9%, RE007 growth inh -18.8%, MARV entry inh 7.08µM*, Lassa entry inh inconclusive and Sm TGR block 8.6%.
For O=C(Cn1ncc(Cl)c(Cl)c1=O)N1CCOCC1 the results were FMDV inh 0.0%, HCV inhibitor inconclusive, RE007 growth inh 5.2%, MARV entry inh inconclusive, Lassa entry inh inconclusive and Sm TGR block -29.0%.
O=C(CCN1CCCC1Cc1ccccc1)c1ccc2c(c1)OCCO2 (configuration not stated) was read as FMDV inh -6.6%, HCV inhibitor inconclusive, RE007 growth inh 25.1µM*, MARV entry inh inconclusive, Lassa entry inh inconclusive and Sm TGR block 0.316µM*.

Compound activity from PubChem.
